Target: TELO2
Experiment: pooled miR-30 sensor sort-seq; sequence = guide strand
Settings: shRNA
Note: reference of the scale not given here.

| Sequence | sensor-assay potency score (higher = more potent) |
| --- | --- |
| TTCTTGTTCTTCACCACCAGGT | -0.407 |
| TTCTGGGTCATCACAAACTGGG | -0.844 |
| AAACTCATCATCGCTGTCCAGG | -1.32 |

Target: TFAP4
Experiment: as above
Settings: shRNA

| Sequence | sensor-assay potency score (higher = more potent) |
| --- | --- |
| TACATGTGGGCCTCCAGCGAGC | -1.01 |
| TTGAGGGACTGGAATCCCGCGT | -0.113 |
| TTCCCGCTCCAGCTTCTCCTGG | -1.47 |
| TTCGTCCTTGTCCTCTGCCCGC | -1.28 |
| TTCACGATGACAGCTCGCCGCT | -1.34 |
| AATCACCTTGAGCTTTTCCGGG | -1.02 |
| TTCTCTCCGTCTGTGTGGGGGA | -0.652 |
| TTGCTGTTGGCGATCTCCCGCC | -0.484 |
| TTGGCAAGGCTACAGAGCCCTC | -1.54 |
| ATCACCTTGAGCTTTTCCGGGT | -0.563 |
| TCGTCCTCCCAGATGTCCGGGG | -0.989 |
| TGCTGAGCTTCTCTCCGTCTGT | -0.432 |

Target: TFEB
Experiment: as above
Settings: shRNA

| Sequence | sensor-assay potency score (higher = more potent) |
| --- | --- |
| TAGCGTGTTGGGCATCTGCATT | -1.17 |
| AAGGACATCGTCCAGACGCATA | -1.55 |
| TTGCAGGTCCTTCTGCATCCTC | -1.28 |
| TTGTTGGTCATCTCCAGGCGGC | -1.28 |
| TTGATGTTGAACCTTCGTCTCC | -0.765 |
| TACACATTCAGGTGGCTGCTGG | -0.605 |
| TCTCCTTTCAATTAAGTTGTGA | -0.161 |
| ATCTGTGAGCTCTCGCTTCTGG | -0.356 |
| TCATTGATGTTGAACCTTCGTC | -0.00793 |
| TTCGCTAGGCAGCTCCTGCTTC | -0.419 |
| TAGCAGTGAGTCGTCCAGGAGC | -1.35 |

Target: TFPI2
Experiment: as above
Settings: shRNA

| Sequence | sensor-assay potency score (higher = more potent) |
| --- | --- |
| TTAGATTAAAGAAATACTTTTC | -0.873 |
| TGTCGTAGTAGTAACGGAGAAG | -1.18 |
| TATAGGTGAAAGCATCACAGGT | -0.811 |
| TTATTCTTCAGATACAACCATA | -1.04 |
| TTTATATCTTATGCATTGCAAG | -1.47 |
| TCTCACAAACAGTTGAACCATA | -1.02 |
| TACCTGTCGTAGTAGTAACGGA | -0.941 |
| TTGTATTAATAAAAACTGGTGA | -0.407 |
| TAGGTGAAAGCATCACAGGTTC | -0.157 |
| TCATCTTTTGGACTGTAGCAAA | -1.13 |
| TACAAGTAGCTTCATCTGGAAA | -1.17 |
| TTGGATTAAAATAATAGCGAGT | -0.659 |

— the OligoGym collection
